Assay results from PubChem BioAssay (NCATS).
Several values for one entry are separate records, joined by “and”; a condition that tells them apart may be missing. Identical values can stand only once. Inconclusive results are not listed. Activity calls are given as the source filed them. The call rests on the fitted dose curve; in most records, active means well fitted activation curve with a large enough effect; inconclusive means small, poorly fitted or top-dose-only effect; inactive means no such curve, though single readings can be large or run the other way.

Target: Cellular tumor antigen p53 (Homo sapiens) (UniProt P04637)
Assay: Primary qHTS for small molecule compounds that upregulate eGFP-tagged delta133p53alpha (in N-terminal) cells. (AID 2060322); further: nearly all actives have a fitted effect of over 75% in size;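 on activation: cells pre-induced with doxycycline then dosed without doxycycline; series mostly up to about 56 µM; 0% = DMSO vehicle and 100% = reference activator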
Details: NCI-H358 eGFP-delta133p53alpha fluorescence, 24 h; activation: active compounds read high
How it was run: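 NCI-H358 cells pre-induced 24 h with 10 ng/ml doxycycline for eGFP-delta133p53alpha, plated dox-free and exposed 24 h at 37C to titrated compounds. Fixed, Hoechst-stained; gated GFP peak intensity by laser scanning cytometry, normalized to DMSO (0%) and 57.5 uM 5-azacytidine (100%).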
Potency means the concentration at half of the fitted maximal effect.

Sequence of Cellular tumor antigen p53 (Homo sapiens) (P04637 whole entry, looked up): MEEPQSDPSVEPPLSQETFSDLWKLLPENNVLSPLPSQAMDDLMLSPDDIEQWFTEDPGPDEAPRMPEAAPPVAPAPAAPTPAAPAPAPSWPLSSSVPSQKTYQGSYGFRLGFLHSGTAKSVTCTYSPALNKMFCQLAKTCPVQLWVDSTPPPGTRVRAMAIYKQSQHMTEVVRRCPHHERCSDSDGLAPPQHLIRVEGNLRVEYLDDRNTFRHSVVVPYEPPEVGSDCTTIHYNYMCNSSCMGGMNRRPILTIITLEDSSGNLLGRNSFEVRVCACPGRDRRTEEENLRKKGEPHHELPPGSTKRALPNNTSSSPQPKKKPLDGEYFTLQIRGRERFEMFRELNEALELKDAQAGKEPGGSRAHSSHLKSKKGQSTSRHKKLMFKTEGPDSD

SMILES	activation	Potency
CO/N=C(/C(=O)N[C@@H]1C(=O)N2C(C(=O)O)=C(CSC(=O)c3ccco3)CS[C@H]12)c1csc(N)n1	-18.6% (inactive) and -3.67% (inactive)	
COC(=O)C1=COC(O[C@@H]2O[C@H](CO[C@@H]3O[C@H](COC(=O)/C=C\c4ccc(O)cc4)[C@@H](O)[C@H](O)[C@H]3O)[C@@H](O)[C@H](O)[C@H]2O)C2C(CO)=CCC12 (stereo not given in full)	33% (inactive)	
Cc1cc(N(C)C)ccc1-c1nc2ccc(-c3nc4ccc(N5CCN(C)CC5)cc4[nH]3)cc2[nH]1		30.1 µM (active)
Cc1ccc(C(=O)Nc2noc3ccccc23)cc1	-1% (inactive)	
COc1cc(C(=O)OCC2=CCC3C(C(=O)O)=COC(O[C@@H]4O[C@H](CO)[C@@H](O)[C@H](O)[C@H]4O)C23)ccc1O (stereo not given in full)	-9.82% (inactive)	
CC(C)(O)/C=C/C1=CC(=O)[C@@](C)(O)C[C@H]1O	-8.4% (inactive)	
CC1CCC2(O1)C(C)(C)CC(O[C@@H]1O[C@H](CO[C@@H]3OC[C@](O)(CO)[C@H]3O)[C@@H](O)[C@H](O)[C@H]1O)CC2(C)O (stereo not given in full)	1.79% (inactive)	
C[C@]1(C2CCCC2)Cc2cc(OCC(=O)O)c(Cl)c(Cl)c2C1=O	-3.67% (inactive)	
OC[C@H]1O[C@@H](Oc2cc(O)cc(-c3cc4ccc(O)cc4o3)c2)[C@H](O)[C@@H](O)[C@@H]1O	13.4% (inactive)	
CC1CC=C2C1CC1(O)C(=O)CC2(C)C1(C)CO (stereo not given)	3.82% (inactive)	
C=C1[C@H]2[C@H](O[C@@H]3O[C@H](COC(=O)/C=C/c4cc(OC)c(O)c(OC)c4)[C@@H](O)[C@H](O)[C@H]3O)OC=C(C(=O)O)[C@H]2C[C@@H]1O	-10.7% (inactive)	
CC1(C)C=Cc2c(ccc3c2[N+]([O-])=C2C3(O)CC34NC(=O)C5(CCCN5C3=O)CC4C2(C)C)O1 (stereo not given)	6.25% (inactive)	
CNC(=S)NS(=O)(=O)c1cc(CCNC(=O)c2cc(Cl)ccc2OC)ccc1OC	-6.68% (inactive)	
COc1cc2c(cc1O)C1(Cc3ccc4c(c3C1=O)OCO4)N(C)CC2 (stereo not given)	-7.63% (inactive)	
CC1(CO)CC(O)[C@]2(C(=O)O)CCC34CC3(C=CC3[C@]5(C)C(CC[C@]34C)C(C)(CO)[C@@H](O)[C@H](O)[C@@H]5O)C2C1 (stereo not given in full)	9.92% (inactive)	
Cc1nn(C)c2c1C(c1ccc(C(F)(F)F)cc1)C(C#N)=C(N)O2 (stereo not given)	-5.25% (inactive) and 36.9% (inactive)	
CC(C)(Oc1ccc(-c2nc3cc(Cl)ccc3s2)cc1)C(=O)O	-19.6% (inactive)	
COc1cc(C[C@@]2(O)CO[C@@H](c3ccc(O[C@@H]4O[C@H](CO)[C@@H](O)[C@H](O)[C@H]4O)c(OC)c3)[C@H]2CO)ccc1O	-17% (inactive)	
CC1=C(C(=O)O[C@@H]2O[C@H](COC3OCC(O)C(O)C3O)[C@@H](O)[C@H](O)[C@H]2O)C(C)(C)CCC1 (stereo not given in full)	-13% (inactive)	
CC1(C)OC(=O)CC(O)C2(C)C1CC(=O)C1(C)C2C(O)CC2(C)C(c3ccoc3)OC(=O)C3OC321 (stereo not given)	-23.7% (inactive)	

SMILES	activation	Potency
CC/C=C\C(O)C(O)C1=C(C)C(=O)C2(O1)C(=O)NC(OC)(C(=O)c1ccccc1)C2O (stereo not given)	0.763% (inactive)	
COc1cc(OC)c(NC(=O)c2ccc(Cc3cc4c(cc3C)C(C)(C)CCC4(C)C)o2)c(OC)c1	10.5% (inactive)	
COc1cc(/C=C/C(=O)O[C@H]2[C@H](O)[C@@H](CO)O[C@@]2(CO)O[C@H]2O[C@H](CO)[C@@H](O)[C@H](O)[C@H]2O)cc(OC)c1O	-32.8% (inactive)	
Fc1ccc2nc(CCC#Cc3ccccn3)cn2c1	2.68% (inactive)	
COc1cc(N2CCOCC2)ccc1Nc1ncc(F)c(Nc2ccccc2NS(C)(=O)=O)n1		9.53 µM (active)
O=[N+]([O-])c1ccc(-[n+]2nc(-c3ccccc3)nn2-c2ccc(I)cc2)cc1	-2.39% (inactive)	
COc1ncc(Nc2ncc([C@@H](C)N3CCN(S(C)(=O)=O)CC3)cc2-c2nc(C)nc(N)n2)cc1F	21% (inactive)	
CC1CC2OCC3(O)CCC(O)C(C14CC(c1ccoc1)OC4=O)C23CO (stereo not given)	-6.11% (inactive)	
CCCC/C=C\CCCCCc1cc(=O)c2ccccc2n1C	-0.893% (inactive)	
CC(=O)c1c(C)cc2cccc(O)c2c1O[C@@H]1O[C@H](CO)[C@@H](O)[C@H](O)[C@H]1O	-2.29% (inactive)	
C/C=C1\[C@H](OC2OC(COC3OC(CO)C(O)C(O)C3O)C(O)C(O)C2O)OC=C(C(=O)OC)[C@H]1CC(=O)OCCc1ccc(O)cc1 (stereo not given in full)	-13% (inactive)	
COc1ccc(CC2C(=O)NC(C)C(=O)N(C)C3Cc4ccc(cc4)Oc4cc(ccc4OC4OC(CO)C(O)C(O)C4O)CC(C(=O)NC(C)C(=O)NC(C)C(=O)N2C)N(C)C3=O)cc1 (stereo not given)		5.09 µM (active)
COc1cc(O)cc(O[C@@H]2O[C@H](CO)[C@@H](O[C@@H]3OC[C@](O)(CO)[C@H]3O)[C@H](O)[C@H]2O)c1OC	-14.5% (inactive)	
C[C@@H]1O[C@@H](O[C@H]2[C@@H]3C=CO[C@@H](O[C@@H]4O[C@H](CO)[C@@H](O)[C@H](O)[C@H]4O)[C@@H]3[C@@]3(CO)O[C@@H]23)[C@H](OC(=O)/C=C/c2ccc(O)c(O)c2)[C@H](O)[C@H]1O	-5.34% (inactive)	
CC(CO[C@@H]1O[C@H](COC(=O)/C=C/c2ccc(O)c(O)c2)[C@@H](O)[C@H](O)[C@H]1O)C1(O)COC(=O)C1 (stereo not given in full)	6.87% (inactive)	
CN(CCCNC(=O)c1ccc2nc3c(c(Cl)c2c1)CCCC3)Cc1ccccc1	20.5% (inactive)	
COc1cc(C(=O)OC[C@H]2O[C@@H](Oc3ccccc3/C=C/C(=O)O)[C@H](O)[C@@H](O)[C@@H]2O)cc(OC)c1OC	1.53% (inactive)	
C/C(=C\CC/C(C)=C/CC[C@]1(C)CCc2cc(O)cc(C)c2O1)CC/C=C(\C)C(=O)O	-5.36% (inactive)	
C=C1C(=O)O[C@@H]2C3C(=C(C)[C@@H](O)[C@@H](OC(=O)/C(=C/C)COC(C)=O)[C@@H]12)C(=O)[C@H]1O[C@@]31C (stereo not given in full)		2.08 µM (active)
C=C1C(O)CC2C(C(=O)O)=COC(OC3OC(CO)C(O)C(O)C3OC(=O)/C=C\c3ccc(O)cc3)C12 (stereo not given)	-22.9% (inactive)	
